For one experiment, the target named is Albumin (Bos taurus) (UniProt P02769). As to the kind of experiment: bovine serum albumin binders on microarray, profiling panel, artefact control for SMM control protein annotation, biochemical, small-molecule microarray, Alexa647 label, 635/667 nm fluorescence (AID 1118).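 Note: score merges 667 nm emission intensity and signal-to-noise per printed compound spot.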 The note with it: BSA-A647 binding, fluorescence 635 nm, higher = more signal.
A short description of experiment [1]: small-molecule microarray binders of probe aXIP, primary screen, biochemical, NeuroSMM set, 635/667 nm fluorescence (AID 1119).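 Note: probe is the protein aXip251-270 applied at 1 µg/mL to compound-printed slides; binding of probe to printed compounds measured as 667 nm fluorescence plus signal to noise.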 The note with it: higher = more signal, called active from +8 up or from −8 down.
Experiment [2] in a line: small-molecule binders of probe aNOTCH3, primary screen, biochemical, small-molecule microarray, 635/667 nm fluorescence (AID 1120).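 Note: probe is a biotin-tagged antibody raised against NOTCH3 rather than NOTCH3 protein; score merges spot fluorescence near 667 nm with spot signal to noise.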 The note with it: higher = more signal.
Experiment [3] is described as follows: small-molecule binders of probe aNOTCH2, primary screen, biochemical, small-molecule microarray, 635/667 nm fluorescence (AID 1121).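 Note: score merges feature fluorescence read at 667 nm with its signal to noise.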 The note with it: higher = more signal.
For experiment [4], the target named is Carbonic anhydrase 2 (Homo sapiens) (UniProt P00918). As to the kind of experiment: CAII small-molecule binders, profiling panel, biochemical, small-molecule microarray, Alexa647-labelled CAII (AID 1122). The note with it: CAII-A647 binding fluorescence, higher = more signal.
Experiment [5] in a line: COS7 lysate on small-molecule microarray, probe aHis, 635 nm (AID 1123).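 Note: z-score combines 667nm fluorescence intensity with signal-to-noise per printed compound spot.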 The note with it: COS7 cell lysate, fluorescence, higher = more signal.
Experiment [6] is described as follows: compound binding in COS7 lysate, probe aLAP1, primary screen, cell lysate, small-molecule microarray (AID 1124).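 Note: lysate comes from COS7 cells expressing LAP1 and is applied at 0.3 µg/mL; score merges spot fluorescence near 667 nm with signal-to-noise over triplicate slides.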 The note with it: probe aLAP1, fluorescence, higher = more signal.
Another experiment concerns Sam68 (KHDRBS1). As to the kind of experiment: Sam68 small-molecule binders, primary screen, biochemical, small-molecule microarray, 635 nm fluorescence (AID 1125).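 Note: score merges 667 nm channel intensity with signal to noise over triplicate slides.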 The note with it: small-molecule microarray binding, higher = more signal.
Experiment [7] concerns Chordin-like protein 2 (CHRDL2). As to the kind of experiment: CHRDL2 small-molecule binders, primary screen, biochemical, small-molecule microarray, 635 nm fluorescence (AID 1126).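 Note: printed compound slides probed with Chrdl2 protein at 4 µg/mL for 1 h at 4 C; score merges 667 nm emission intensity with signal to noise over three replicate slides.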 The note with it: small-molecule microarray binding, fluorescence 635 nm; higher = more signal.
For experiment [8], the target named is Concanavalin-A (Canavalia ensiformis) (UniProt P02866). As to the kind of experiment: ConA small-molecule binders, primary screen, artefact control for SMM control protein annotation, biochemical, small-molecule microarray, Alexa647 label, 635 nm (AID 1127).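 Note: z combines 667 nm emission intensity with signal-to-noise across three replicate slides.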 The note with it: ConA-A647 binding fluorescence, higher = more signal.
Sequence of Concanavalin-A (Canavalia ensiformis) (P02866 whole entry, looked up): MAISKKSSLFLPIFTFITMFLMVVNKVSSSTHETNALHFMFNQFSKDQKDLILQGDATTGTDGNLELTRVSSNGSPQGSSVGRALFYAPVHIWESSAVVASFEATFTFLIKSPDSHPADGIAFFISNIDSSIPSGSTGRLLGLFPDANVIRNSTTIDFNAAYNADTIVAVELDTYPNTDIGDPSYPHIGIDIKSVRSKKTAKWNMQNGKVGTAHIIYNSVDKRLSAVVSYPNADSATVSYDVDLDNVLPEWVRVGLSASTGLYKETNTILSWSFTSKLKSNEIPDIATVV
Experiment [9] can be described thus: anti-His antibody binders, primary screen, artefact control for SMM control protein annotation, biochemical, small-molecule microarray, 635 nm fluorescence (AID 1128).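 Note: score merges feature fluorescence with signal-to-noise for each printed compound spot.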 The note with it: anti-His Alexa647 antibody binding, higher = more signal.
For experiment [10], the system named is Human papillomavirus type 1a E7 protein (residues 1-88). As to the kind of experiment: HPV1a E7 small-molecule binders, primary screen, biochemical, small-molecule microarray, residues 1-88, 635 nm (AID 1129). The note with it: small-molecule microarray binding, fluorescence 635 nm; higher = more signal.
The target in experiment [11] is Focal adhesion kinase 1 (Homo sapiens) (UniProt Q05397). As to the kind of experiment: small-molecule microarray binders of FAK, primary screen, biochemical, 635/667 nm fluorescence, BSA, DTT (AID 1130).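 Note: composite of spot emission at 667 nm and signal to noise over triplicate slides.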 The note with it: PTK2 binding, 635 nm fluorescence, higher = more signal.
Sequence of Focal adhesion kinase 1 (Homo sapiens) (Q05397 whole entry, looked up): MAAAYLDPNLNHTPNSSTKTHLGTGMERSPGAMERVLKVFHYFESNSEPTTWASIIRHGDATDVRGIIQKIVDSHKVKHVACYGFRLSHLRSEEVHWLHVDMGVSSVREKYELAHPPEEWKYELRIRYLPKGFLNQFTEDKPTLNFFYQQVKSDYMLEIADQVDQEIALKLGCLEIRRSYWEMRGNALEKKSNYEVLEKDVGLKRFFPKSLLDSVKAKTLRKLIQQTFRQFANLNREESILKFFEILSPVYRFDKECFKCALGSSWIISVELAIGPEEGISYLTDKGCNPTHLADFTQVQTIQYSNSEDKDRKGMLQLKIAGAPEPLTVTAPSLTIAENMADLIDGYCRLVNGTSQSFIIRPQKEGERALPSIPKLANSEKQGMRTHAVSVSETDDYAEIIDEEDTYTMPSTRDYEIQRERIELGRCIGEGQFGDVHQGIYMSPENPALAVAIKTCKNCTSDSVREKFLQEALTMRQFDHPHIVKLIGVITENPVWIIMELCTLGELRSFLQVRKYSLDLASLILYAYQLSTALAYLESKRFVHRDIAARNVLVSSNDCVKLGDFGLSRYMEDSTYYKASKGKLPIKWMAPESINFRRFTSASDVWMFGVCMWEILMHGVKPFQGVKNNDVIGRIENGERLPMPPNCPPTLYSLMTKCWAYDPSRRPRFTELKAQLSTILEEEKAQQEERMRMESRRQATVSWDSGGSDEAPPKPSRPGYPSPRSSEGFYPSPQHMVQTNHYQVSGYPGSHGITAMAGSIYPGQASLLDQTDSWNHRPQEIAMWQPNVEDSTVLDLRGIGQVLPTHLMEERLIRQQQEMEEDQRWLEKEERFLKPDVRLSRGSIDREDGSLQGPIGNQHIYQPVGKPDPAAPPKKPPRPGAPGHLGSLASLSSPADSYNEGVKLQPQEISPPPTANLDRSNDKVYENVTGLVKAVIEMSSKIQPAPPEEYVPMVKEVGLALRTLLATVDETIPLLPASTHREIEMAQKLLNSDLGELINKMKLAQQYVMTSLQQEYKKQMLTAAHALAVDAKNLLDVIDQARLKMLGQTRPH
Experiment [12] has as its system Fibrinogen (Alexa647-labelled). As to the kind of experiment: fibrinogen binders on compound microarrays, profiling panel, artefact control for SMM control-protein annotation, biochemical, small-molecule microarray, 635/667 nm fluorescence (AID 1131).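 Note: z-score merges 667 nm fluorescence with per-spot signal-to-noise over triplicate slides.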 The note with it: fibrinogen-A647 binding fluorescence, higher = more signal.
The target of experiment [13] is Follistatin (Homo sapiens) (UniProt P19883). As to the kind of experiment: follistatin binders on small-molecule microarrays, primary screen, biochemical, small-molecule microarray, 635/667 nm fluorescence (AID 1132). The note with it: FST binding, 635 nm fluorescence, higher = more signal.
Sequence of Follistatin (Homo sapiens) (P19883 whole entry, looked up): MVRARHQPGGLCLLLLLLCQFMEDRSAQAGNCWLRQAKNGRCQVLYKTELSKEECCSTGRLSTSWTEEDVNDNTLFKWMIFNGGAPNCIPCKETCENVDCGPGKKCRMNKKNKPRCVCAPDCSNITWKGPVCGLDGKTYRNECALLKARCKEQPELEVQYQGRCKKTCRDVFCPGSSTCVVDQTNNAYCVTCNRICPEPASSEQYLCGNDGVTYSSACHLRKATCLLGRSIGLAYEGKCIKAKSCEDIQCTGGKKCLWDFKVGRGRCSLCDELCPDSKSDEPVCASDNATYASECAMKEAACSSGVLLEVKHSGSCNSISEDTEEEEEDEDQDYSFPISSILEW
Experiment [14] concerns the target Fibroblast growth factor 2 (Homo sapiens) (UniProt P09038). As to the kind of experiment: FGF2 binders on small-molecule microarrays, primary screen, biochemical, small-molecule microarray, 635/667 nm fluorescence (AID 1133). The note with it: small-molecule microarray binding, FGF2, fluorescence 635/667; higher = more signal.
Experiment [15] can be described thus: mitochondrial membrane potential change in A549 cells, profiling panel, cell-based, JC-1 fluorescence, basal, 24 h, 100 nL (AID 1138).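 Note: A549 lung adenocarcinoma cells under basal conditions with no added stimulus; test concentration not given here.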 The note with it: higher = more signal.
The subject of the next experiment is Lefty1. As to the kind of experiment: Lefty1 binders on small-molecule microarrays, primary screen, biochemical, small-molecule microarray, 635/667 nm fluorescence (AID 1139). The note with it: small-molecule microarray binding, fluorescence 635/667; higher = more signal.
For experiment [16], the system named is wheat germ agglutinin (Triticum aestivum), Alexa647-labelled. As to the kind of experiment: wheat germ agglutinin binders on compound microarrays, profiling panel, artefact control for SMM control-protein annotation, biochemical, small-molecule microarray, 635/667 nm fluorescence (AID 1140).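 Note: score merges 667 nm feature emission with signal to noise over triplicate slides.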 The note with it: WGA-A647 binding, 635 nm fluorescence, higher = more signal.

The target of experiment [17] is Luciferin 4-monooxygenase (Photinus pyralis) (UniProt P08659). As to the kind of experiment: firefly luciferase enzyme inhibitors, primary screen, biochemical, luminescence, purified enzyme, 2006 set (AID 1141).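 Note: cell-free assay with purified firefly luciferase at 100 ng per well in PBS; test concentration not given here.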 The note with it: SteadyGlo luminescence, 30 min, higher = more signal, called active from +8 up or from −8 down.
Sequence of Luciferin 4-monooxygenase (Photinus pyralis) (P08659 whole entry, looked up): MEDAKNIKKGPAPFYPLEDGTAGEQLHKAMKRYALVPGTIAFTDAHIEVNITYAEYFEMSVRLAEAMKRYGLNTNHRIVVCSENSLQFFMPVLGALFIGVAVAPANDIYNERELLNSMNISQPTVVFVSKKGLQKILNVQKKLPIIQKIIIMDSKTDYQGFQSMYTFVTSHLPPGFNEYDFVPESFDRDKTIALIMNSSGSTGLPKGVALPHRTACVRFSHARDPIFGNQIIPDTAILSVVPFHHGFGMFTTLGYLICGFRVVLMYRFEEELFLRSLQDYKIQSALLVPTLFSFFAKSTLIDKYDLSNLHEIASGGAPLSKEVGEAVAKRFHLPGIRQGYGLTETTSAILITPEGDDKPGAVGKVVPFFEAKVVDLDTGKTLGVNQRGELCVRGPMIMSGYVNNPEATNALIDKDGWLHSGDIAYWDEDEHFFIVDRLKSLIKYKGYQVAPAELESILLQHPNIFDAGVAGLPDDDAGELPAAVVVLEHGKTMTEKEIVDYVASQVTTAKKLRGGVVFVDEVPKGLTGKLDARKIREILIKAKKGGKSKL

SMILES strings stand for the structures. Activity calls are given as the source filed them.

Sequence of Fibroblast growth factor 2 (Homo sapiens) (P09038 whole entry, looked up): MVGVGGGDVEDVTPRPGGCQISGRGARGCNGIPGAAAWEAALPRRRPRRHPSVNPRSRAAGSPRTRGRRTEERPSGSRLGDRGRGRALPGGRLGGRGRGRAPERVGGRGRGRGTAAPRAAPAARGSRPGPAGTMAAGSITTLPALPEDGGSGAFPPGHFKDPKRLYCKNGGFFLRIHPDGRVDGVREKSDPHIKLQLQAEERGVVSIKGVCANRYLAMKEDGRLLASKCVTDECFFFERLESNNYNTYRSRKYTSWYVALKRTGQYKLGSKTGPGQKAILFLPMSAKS
Sequence of Albumin (Bos taurus) (P02769 whole entry, looked up): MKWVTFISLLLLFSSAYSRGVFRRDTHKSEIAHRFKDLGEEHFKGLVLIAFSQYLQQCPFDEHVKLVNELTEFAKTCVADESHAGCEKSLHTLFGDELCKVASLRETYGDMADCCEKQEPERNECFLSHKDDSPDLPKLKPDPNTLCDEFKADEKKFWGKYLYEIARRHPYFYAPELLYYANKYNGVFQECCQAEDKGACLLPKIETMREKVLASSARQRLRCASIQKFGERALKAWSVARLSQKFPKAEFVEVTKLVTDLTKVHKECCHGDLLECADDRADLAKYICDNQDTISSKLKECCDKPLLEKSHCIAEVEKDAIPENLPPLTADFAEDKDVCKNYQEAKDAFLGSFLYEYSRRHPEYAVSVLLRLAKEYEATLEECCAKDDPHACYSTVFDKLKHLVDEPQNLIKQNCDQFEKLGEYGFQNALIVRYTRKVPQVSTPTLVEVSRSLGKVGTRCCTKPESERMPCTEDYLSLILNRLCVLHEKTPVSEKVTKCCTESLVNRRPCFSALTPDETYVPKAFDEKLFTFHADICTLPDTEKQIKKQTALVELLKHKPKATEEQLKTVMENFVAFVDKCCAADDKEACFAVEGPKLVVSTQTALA

On to `COC(=O)[C@@]1(Cc2ccc(OC)cc2)[C@H]2c3cc(C(=O)N(C)C)n(CCO)c3C[C@H]2CN1C(=O)c1ccccc1`, for which the composite z-score with Albumin (Bos taurus) was 0.625; in experiment [2], -0.102; in [3] it was 0.257; in [4], 0.935; in experiment [5], 1.19; in experiment [6] it was 0.971. Moreover, the composite z-score in the experiment with Sam68 (KHDRBS1) was -0.924; in experiment [7], -0.784; in experiment [8], 0.001; in experiment [9], 0.214; in [10] it was 0.498; in experiment [11], 1.45. Also, the composite z-score in experiment [12] is 0.662; in experiment [13] it was -0.603; in [14] it was -0.545; in the experiment with Lefty1, -1.19; in [16], 0.946. Besides, in [1], the composite Z-score was 0.126 (inactive). In addition, the z-score is 0.782 in [15] and 2.04 (inactive) in experiment [17].
On to `C=C(C)[C@@H]1CC=C(C(O)C2C=CC3C(=O)N(c4ccccc4)C(=O)C3N2Nc2ccccc2F)CC1` (stereo not given in full), for which the composite z-score was 0.956 in the experiment with Albumin (Bos taurus); 0.466 in experiment [2]; -0.0467 in [3]; 0.747 in [4]; 3.08 in experiment [5]; -0.102 in experiment [6]. The composite z-score is 1.34 in the experiment on Sam68 (KHDRBS1); 0.0095 in [7]; 1.13 in [8]; 0.282 in [9]; 1.27 in experiment [10]; 1.12 in [11]. Besides, the composite z-score in experiment [12] was determined as 0.987; in experiment [13], 1.11; in [14], 0.0538; in the experiment with Lefty1, 0.531; in [16], 1.27. Further, the composite Z-score in [1] was 0.117 (inactive). For the same compound, the results for the z-score in experiment [15] and in [17] were -0.568 and -0.809 (inactive), respectively.
On to `CC(=O)NCCCC[C@@H]1NC(=O)[C@@H]2C[C@H](C(=O)NCCCC[N+](C)(C)C)[C@H](c3ccc(O)cc3)N2C1=O`, for which the composite z-score in the experiment with Albumin (Bos taurus) was -0.763; in experiment [2] it was 0.271; in experiment [3], -0.0467; in [4] it was 0.514; in [5] it was 1.18; in experiment [6] it was -0.111. The composite z-score is 1.29 with Sam68 (KHDRBS1); 1.35 in [7]; 1.16 in [8]; 3.1 in [9]; -0.882 in experiment [10]; -0.218 in [11]. Further, the composite z-score in experiment [12] was 0.764; in [13], 1.48; in [14] it was 1.73; with Lefty1 it was 1.49; in experiment [16], -0.23. The composite Z-score in experiment [1] was 0.0463 (inactive). Further, the results for the z-score in experiment [15] and in experiment [17] were -1.12 and -0.174 (inactive), respectively.
In the case of `COc1ccc([Si](C)(C)[C@@H]2[C@@H](CC(=O)N(CCO)Cc3ccccc3)O[C@]3(C(=O)N(c4ccccc4)c4ccccc43)[C@H]2C)cc1`, the composite z-score in the experiment with Albumin (Bos taurus) was 0.593; in experiment [2], 0.105; in experiment [3], -0.162; in [4] it was 0.357; in [5], 1.07; in experiment [6], 0.0513. The composite z-score in the experiment with Sam68 (KHDRBS1) worked out at 0.981; in experiment [7], 1.4; in experiment [8] it was 1.1; in experiment [9], 1.13; in experiment [10], 1.14; in [11] it was 0.437. Further, the composite z-score is 0.874 in [12]; 1.07 in experiment [13]; 0.716 in [14]; 1.29 in the experiment with Lefty1; 0.291 in experiment [16]. In experiment [1], the composite Z-score was 0.657 (inactive). For the same compound, the values for the z-score in experiment [15] and in experiment [17] were 0.0115 and 0.293 (inactive), respectively.
For `O=C1O[C@H](c2ccccc2)[C@H](c2ccccc2)N2[C@H]1[C@@H](C(=O)Nc1nc3ccccc3s1)[C@]1(C(=O)Nc3ccc(C#CC4(O)CCCCCC4)cc31)[C@H]2c1ccccc1OCCO`, the composite z-score is 0.743 in the experiment with Albumin (Bos taurus); 0.0459 in experiment [2]; -0.0454 in experiment [3]; 0.461 in experiment [4]; 1.82 in experiment [5]; 0.398 in [6]. In addition, the composite z-score came out at 1.3 in the experiment with Sam68 (KHDRBS1); 0.413 in experiment [7]; 1.07 in experiment [8]; 1.41 in experiment [9]; 1.2 in [10]; 0.193 in [11]. Besides, the composite z-score was 0.943 in [12]; 1.3 in experiment [13]; 0.903 in experiment [14]; 1.16 in the experiment on Lefty1; 0.742 in experiment [16]. Moreover, the composite Z-score in experiment [1] is -0.305 (inactive). For the same compound, the values for the z-score in experiment [15] and in experiment [17] were -2.19 and -0.62 (inactive), respectively.
